Results on 16 compounds are retold here after PubChem BioAssay.

Experiment [1] relates to Plasmodium falciparum Sir2 (PF13_0152, Sir2A). Nature of the experiment: Plasmodium falciparum Sir2A binding compounds – biochemical, small-molecule microarray, 635 nm fluorescence, primary screen (AID 1098).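 Further: score merges spot fluorescence intensity with its signal-to-noise ratio.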 The following applies: fluorescence 635 nm, higher = more signal.
Experiment [2] is described as follows: probe aDKK1 binding to arrayed compounds – biochemical, biotinylated probe, 635/667 nm fluorescence, primary screen (AID 1099).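 Further: score merges 667nm spot fluorescence with signal to noise across triplicate slides; reference of the scale not given here.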 The note with it: small-molecule microarray, higher = more signal.
Experiment [3] is described as follows: probe aCHRDL2 binding to arrayed compounds – biochemical, biotinylated probe, 635/667 nm fluorescence, primary screen (AID 1100). The following applies: small-molecule microarray, higher = more signal.
Experiment [4] can be described thus: change in splice reporter luminescence, either direction, cell-based, HEK293, spliceosome inhibition project, primary screen (AID 1101).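 Further: HEK293 cells carrying a splicing-competent luciferase reporter gene; test concentration not given here.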 The note with it: HEK293 splicing luciferase reporter, 24 h, higher = more signal, called active from +8 up or from −8 down. For orientation: A reporter such as luciferase makes a cellular process visible.
Experiment [5] has as its target Fibroblast growth factor 10 (Homo sapiens) (UniProt O15520). Nature of the experiment: compounds binding fibroblast growth factor 10 – biochemical, small-molecule microarray, 635 nm fluorescence, primary screen (AID 1102). The following applies: FGF10 binding, fluorescence 635 nm, higher = more signal.
Experiment [6] has as its system glycogen synthase kinase-3 (GSK3A per assay name; protocol says GSK3B). Nature of the experiment: compounds binding glycogen synthase kinase-3 – biochemical, small-molecule microarray, 635 nm fluorescence, GSK3A, primary screen (AID 1103). Further: the record names both GSK3A and GSK3B. The note with it: fluorescence 635 nm, higher = more signal.
Experiment [7] deals with Epidermal growth factor receptor (Homo sapiens) (UniProt P00533). Nature of the experiment: compounds binding epidermal growth factor receptor – biochemical, small-molecule microarray, 635 nm fluorescence, primary screen (AID 1104).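 Further: score merges 667 nm emission intensity with spot signal to noise over triplicate slides.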 The note with it: EGFR binding, higher = more signal.
Epidermal growth factor receptor (Homo sapiens), sequence (P00533 whole entry, looked up): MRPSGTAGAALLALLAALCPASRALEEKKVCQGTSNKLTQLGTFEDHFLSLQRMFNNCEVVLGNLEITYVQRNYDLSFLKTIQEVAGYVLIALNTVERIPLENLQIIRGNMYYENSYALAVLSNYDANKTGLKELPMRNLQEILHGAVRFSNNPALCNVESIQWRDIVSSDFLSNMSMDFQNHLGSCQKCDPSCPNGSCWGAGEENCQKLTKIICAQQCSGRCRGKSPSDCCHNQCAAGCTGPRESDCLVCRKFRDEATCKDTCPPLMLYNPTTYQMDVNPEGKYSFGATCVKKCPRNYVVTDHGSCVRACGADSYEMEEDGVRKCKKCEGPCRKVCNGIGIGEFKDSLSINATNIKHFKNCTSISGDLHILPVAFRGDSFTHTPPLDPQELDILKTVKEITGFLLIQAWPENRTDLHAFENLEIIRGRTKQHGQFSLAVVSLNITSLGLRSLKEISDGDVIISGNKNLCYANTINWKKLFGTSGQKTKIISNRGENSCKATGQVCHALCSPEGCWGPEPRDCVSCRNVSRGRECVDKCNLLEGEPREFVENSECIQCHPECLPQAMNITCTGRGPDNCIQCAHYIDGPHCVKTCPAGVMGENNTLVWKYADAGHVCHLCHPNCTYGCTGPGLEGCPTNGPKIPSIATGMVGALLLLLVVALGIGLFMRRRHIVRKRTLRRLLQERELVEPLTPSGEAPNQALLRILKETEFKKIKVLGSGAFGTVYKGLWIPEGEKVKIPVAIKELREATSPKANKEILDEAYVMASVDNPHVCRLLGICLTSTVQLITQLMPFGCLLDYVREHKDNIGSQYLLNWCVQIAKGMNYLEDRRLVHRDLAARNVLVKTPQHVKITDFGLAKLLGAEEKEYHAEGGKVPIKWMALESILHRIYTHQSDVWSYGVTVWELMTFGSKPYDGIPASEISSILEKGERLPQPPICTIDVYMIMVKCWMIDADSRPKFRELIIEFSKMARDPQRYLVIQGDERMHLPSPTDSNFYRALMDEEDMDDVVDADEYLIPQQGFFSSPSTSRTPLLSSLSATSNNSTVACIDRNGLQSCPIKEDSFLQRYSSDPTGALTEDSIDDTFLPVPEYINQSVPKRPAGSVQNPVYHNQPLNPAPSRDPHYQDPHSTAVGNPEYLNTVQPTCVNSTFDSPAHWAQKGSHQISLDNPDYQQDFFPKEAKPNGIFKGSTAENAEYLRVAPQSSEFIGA
In experiment [8] the target is Follistatin-related protein 3 (Homo sapiens) (UniProt O95633). Nature of the experiment: compounds binding follistatin-related protein 3 – biochemical, small-molecule microarray, 635 nm fluorescence, primary screen (AID 1105).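 Further: score merges emission near 667 nm and signal to noise per printed spot across three slides.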 The following applies: FSTL3 binding, higher = more signal.
Follistatin-related protein 3 (Homo sapiens), sequence (O95633 whole entry, looked up): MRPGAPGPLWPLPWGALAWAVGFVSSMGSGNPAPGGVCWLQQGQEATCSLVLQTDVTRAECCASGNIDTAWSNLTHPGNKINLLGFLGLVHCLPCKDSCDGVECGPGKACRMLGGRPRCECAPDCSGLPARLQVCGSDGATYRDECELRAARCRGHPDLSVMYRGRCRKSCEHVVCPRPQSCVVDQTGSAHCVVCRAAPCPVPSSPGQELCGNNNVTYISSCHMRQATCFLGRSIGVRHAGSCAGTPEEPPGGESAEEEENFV
Experiment [9] has as its target Dickkopf-related protein 1 (Homo sapiens) (UniProt O94907). Nature of the experiment: small molecules binding DKK1 protein – biochemical, small-molecule microarray, 635 nm fluorescence scan, primary screen (AID 1106).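 Further: score merges emission near 667 nm with signal to noise over three replicate slides.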 The following applies: higher = more signal.
Experiment [10] relates to Inhibin beta A chain (activin A). Nature of the experiment: small molecules binding activin A – biochemical, small-molecule microarray, 635 nm fluorescence scan, primary screen (AID 1107).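 Further: mouse activin A protein probed at 4.33 µg/mL on printed slides; score merges bound-protein fluorescence near 667 nm with spot signal-to-noise.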 The following applies: INHBA, higher = more signal.

The source made the active and inactive calls.

Fibroblast growth factor 10 (Homo sapiens), sequence (O15520 whole entry, looked up): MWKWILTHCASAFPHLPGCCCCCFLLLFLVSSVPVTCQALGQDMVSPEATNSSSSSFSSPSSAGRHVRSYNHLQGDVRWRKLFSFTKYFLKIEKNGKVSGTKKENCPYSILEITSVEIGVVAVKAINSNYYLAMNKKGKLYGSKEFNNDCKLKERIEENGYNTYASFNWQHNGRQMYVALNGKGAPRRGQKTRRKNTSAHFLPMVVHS
Dickkopf-related protein 1 (Homo sapiens), sequence (O94907 whole entry, looked up): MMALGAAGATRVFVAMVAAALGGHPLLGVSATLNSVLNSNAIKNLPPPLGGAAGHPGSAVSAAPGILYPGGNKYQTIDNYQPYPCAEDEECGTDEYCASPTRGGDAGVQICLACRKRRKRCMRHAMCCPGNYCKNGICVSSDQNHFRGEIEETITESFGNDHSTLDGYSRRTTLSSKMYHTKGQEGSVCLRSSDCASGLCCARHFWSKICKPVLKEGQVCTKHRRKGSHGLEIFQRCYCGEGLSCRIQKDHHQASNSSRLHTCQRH

With `[N-]=[N+]=NCc1ccccc1[C@H]1OC(c2ccc(OCCCO)cc2)=N[C@@]1(Cc1ccccc1)C(=O)N1CCOCC1`, the composite z-score in experiment [1] came out at 1.25; in [2] it was 0.721; in experiment [3], 0.884; in experiment [5], 1.37; in experiment [6] it was 1.33; in experiment [7] it was 0.0968. The composite z-score was 0.808 in experiment [8], -0.0244 in [9] and -0.303 in experiment [10]. The z-score in experiment [4] is -0.991 (inactive).
In the case of `CCCC=C(CCC)[C@@H](NC(=O)c1ccco1)c1ccc(C(=O)OC)cc1`, the composite z-score in experiment [1] is 0.851; in experiment [2], 0.241; in [3] it was 1.01; in experiment [5] it was 1.08; in experiment [6], 1.3; in experiment [7], 0.0415. Besides, the composite z-score in experiment [8] was 0.938; in [9] it was -0.18; in experiment [10], 0.46. In experiment [4], the z-score was -0.545 (inactive).
`C=CCOC(=O)[C@@H]1[C@H]2C(=O)O[C@H](c3ccccc3)[C@H](c3ccccc3)N2[C@H](c2ccc(OCCOC(=O)[C@H]3C[C@H]4C(=O)NCC(=O)N4[C@H]3c3ccc(O)cc3)cc2)[C@@]12C(=O)Nc1ccc(I)cc12`: the composite z-score in experiment [1] came out at 1.57; in [2], 0.159; in experiment [3], 0.21; in experiment [5], 0.613; in [6] it was 1.35; in [7] it was 0.728. Moreover, the composite z-score in experiment [8] was 1.02; in experiment [9], 0.674; in experiment [10], -0.0057. Besides, the z-score in [4] was 1.14 (inactive).
With `COCCOC(=O)N1C(=O)[C@@]2(c3cc(C#CCCO)ccc31)[C@H](C(=O)N1CCc3cc(OC)c(OC)cc3C1)[C@H]1C(=O)O[C@H](c3ccccc3)[C@H](c3ccccc3)N1[C@@H]2c1ccccc1OCCO`, the composite z-score in [1] was 1.64; in [2], -0.232; in [3], 0.0036; in experiment [5], 1.42; in experiment [6], 1.29; in experiment [7], 0.861. Moreover, the composite z-score is 1.32 in experiment [8], 0.35 in experiment [9] and 0.748 in experiment [10]. In addition, the z-score in experiment [4] is -0.961 (inactive).
As to `O=C1C2C=CC(C(O)c3ccc([N+](=O)[O-])cc3)N(Nc3ccccc3)C2C(=O)N1c1ccccc1` (stereo not given), the composite z-score in experiment [1] was 1.32; in experiment [2], 0.3; in experiment [3], 0.585; in experiment [5], 0.466; in [6], 0.273; in experiment [7], -0.0215. For the same compound, the results for the composite z-score in experiment [8], in experiment [9] and in experiment [10] were 0.481, -0.521 and 0.87, respectively. For the same compound, in experiment [4], the z-score is 4.07 (inactive).
With `CN(C)CCCC[C@@H]1NC(=O)[C@@H]2C[C@H](C(=O)NCCCCCCNC(=O)CS)[C@H](c3cccc(OCCO)c3)N2C1=O`, the composite z-score in experiment [1] was 1.59; in experiment [2] it was 0.0307; in experiment [3], 0.358; in [5], 0.419; in experiment [6], 0.842; in experiment [7], -0.247. The composite z-score in experiment [8] was -0.0613; in experiment [9], 0.735; in experiment [10], -0.0529. In experiment [4], the z-score is -0.162 (inactive).
As to `C=CC[C@@]12N=C(c3ccc(OCCCO)cc3)O[C@@H]1c1ccccc1N(Cc1ccccc1)C2=O`, the composite z-score turned out to be 1.55 in experiment [1]; 1.36 in experiment [2]; 1.08 in experiment [3]; 1.26 in experiment [5]; 1.34 in experiment [6]; 0.657 in experiment [7]. Also, the composite z-score came out at 1.48 in experiment [8], 0.904 in experiment [9] and 1.12 in experiment [10]. Also, the z-score in [4] was -1.37 (inactive).
`C=CCNC(=O)[C@@H]1[C@H]2C(=O)O[C@H](c3ccccc3)[C@H](c3ccccc3)N2[C@H](c2ccccc2OCCO)[C@@]12C(=O)N(C(=O)OCCOC)c1ccc(C#CCCO)cc12`: the composite z-score in experiment [1] is 1.05; in [2], -0.274; in experiment [3], 0.272; in experiment [5], 1.35; in experiment [6] it was 1.23; in experiment [7], 0.266. Further, the composite z-score in experiment [8] was 0.904; in experiment [9], 0.312; in experiment [10] it was 0.241. Also, the z-score in [4] is -0.821 (inactive).
As to `CCCCCN1CC=CC23O[C@@H]4C=CCOC(=O)[C@@H]4[C@H]2C(=O)N(CCCCCO)[C@@H]3C1=O` (stereo not given in full), the composite z-score in experiment [1] is 1.37; in experiment [2], -0.181; in experiment [3], 0.398; in experiment [5], -0.893; in experiment [6], -1.15; in experiment [7] it was -0.728. Besides, the composite z-score in experiment [8] is -0.52; in [9] it was -0.63; in [10], 0.676. Besides, in experiment [4], the z-score was -0.522 (inactive).
For the compound `O=C1OCCC=C[C@H]2OC34C=CCN(CCN5CCOCC5)C(=O)[C@H]3N(CCCO)C(=O)[C@@H]4C12` (stereo not given in full), the composite z-score in experiment [1] is 1.41; in [2], -0.242; in experiment [3] it was 0.119; in experiment [5], -0.272; in [6], -0.869; in [7], -0.938. Further, the composite z-score was -0.549 in experiment [8], -0.0385 in experiment [9] and 0.564 in experiment [10]. In addition, the z-score in experiment [4] is -1.12 (inactive).
In the case of `COc1cccc(OC)c1C(=O)O[C@H]1[C@@H]2OC(=O)[C@H](Cc3cccc(Br)c3)C/C=C/C[C@@H](Cc3cccc(Br)c3)C(=O)O[C@H]2[C@@H](OC)O[C@@H]1CO`, the composite z-score in [1] was -0.178; in experiment [2], 0.281; in [3], 0.325; in experiment [5], 0.927; in experiment [6], 0.277; in [7] it was -0.0525. In addition, the values for the composite z-score in experiment [8], in experiment [9] and in experiment [10] were 0.735, 0.298 and 0.42, respectively. In addition, the z-score in experiment [4] is 0.0705 (inactive).
As for `COC(=O)[C@]1(CO)N=C(c2ccc(OCCCO)cc2)O[C@@H]1c1ccccc1CN=[N+]=[N-]`, the composite z-score in experiment [1] was 0.853; in experiment [2] it was 0.109; in experiment [3], 0.292; in [5], 0.0716; in [6], 0.421; in experiment [7], -0.237. The composite z-score was 0.0239 in experiment [8], 0.102 in [9] and 0.193 in [10]. In addition, the z-score in [4] is 0.706 (inactive).
For `CCN(CC)c1ccc(N2CC=CC34O[C@@H]5C=CCOC(=O)[C@@H]5[C@H]3C(=O)N(CCCO)[C@@H]4C2=O)cc1` (stereo not given in full), the composite z-score in [1] is 0.481; in [2] it was -0.464; in experiment [3], 0.0573; in [5], -0.946; in [6] it was -1.11; in experiment [7], -0.853. Moreover, the results for the composite z-score in experiment [8], in [9] and in experiment [10] were -0.69, -0.901 and 1.65, respectively. Besides, in [4], the z-score is -1.6 (inactive).
With `COc1ccccc1CN1C(=O)c2ccccc2[C@](Cc2ccccc2I)(C(=O)NCCCN(C)C)[C@@H]1c1ccc(CO)cc1`, the composite z-score in experiment [1] is 1.2; in [2] it was -0.556; in experiment [3], -0.376; in [5], -0.0448; in experiment [6], 1.22; in experiment [7] it was 0.221. Further, the values for the composite z-score in [8], in experiment [9] and in experiment [10] were 0.158, 0.0393 and 0.545, respectively. Further, in experiment [4], the z-score was -1.79 (inactive).
For the compound `CCCCC(=C=CC[C@@H](O)c1ccc(OCCO)cc1)C[C@@H](O)c1ccccn1`, the composite z-score in experiment [1] is 0.381; in experiment [2] it was -0.0087; in [3] it was -0.162; in [5] it was 0.279; in [6], 0.382; in [7] it was -0.123. For the same compound, the composite z-score in [8] amounted to 0.588; in experiment [9], 0.414; in [10] it was 0.981. Further, the z-score in experiment [4] is 0.0171 (inactive).
Turning to `COCCOC(=O)N1C(=O)[C@@]2(c3cc(C#CCC(C(=O)OC)C(=O)OC)ccc31)[C@H](c1ccc(OCCO)cc1)N1[C@H](c3ccccc3)[C@H](c3ccccc3)OC(=O)[C@H]1[C@@H]2C(=O)N1CCCCCCC1`, the composite z-score in experiment [1] amounted to 1.27; in experiment [2], 2.5; in experiment [3], 1.21; in [5], 0.778; in [6], 1.34; in [7], 1.32. The results for the composite z-score in experiment [8], in [9] and in experiment [10] were 1.66, 1.04 and 1.93, respectively. Also, in experiment [4], the z-score was -0.915 (inactive).
